Here are results for 11 compounds from ChEMBL document CHEMBL3988442, “University of Dundee, Small-Polar-MMV Screening Library” (2021).

For some of these results: Potency and affinity values are given separately.

Common to all, as to set-up: scale not given: direction of the effect not stated beside the values
Experiment [1] concerns the target Protein translocase subunit SecA (Escherichia coli (strain K12)) (UniProt P10408). In words: Assay to Identify E. coli SecA ATPase Inhibitors. The settings on record: 30 µM. The format is functional.
The target of experiment [2] is T1, Ubiquitin-activating enzyme e1, putative (Leishmania donovani (strain BPK282A1)) (UniProt E9BSI1).
T1 sequence (whole entry): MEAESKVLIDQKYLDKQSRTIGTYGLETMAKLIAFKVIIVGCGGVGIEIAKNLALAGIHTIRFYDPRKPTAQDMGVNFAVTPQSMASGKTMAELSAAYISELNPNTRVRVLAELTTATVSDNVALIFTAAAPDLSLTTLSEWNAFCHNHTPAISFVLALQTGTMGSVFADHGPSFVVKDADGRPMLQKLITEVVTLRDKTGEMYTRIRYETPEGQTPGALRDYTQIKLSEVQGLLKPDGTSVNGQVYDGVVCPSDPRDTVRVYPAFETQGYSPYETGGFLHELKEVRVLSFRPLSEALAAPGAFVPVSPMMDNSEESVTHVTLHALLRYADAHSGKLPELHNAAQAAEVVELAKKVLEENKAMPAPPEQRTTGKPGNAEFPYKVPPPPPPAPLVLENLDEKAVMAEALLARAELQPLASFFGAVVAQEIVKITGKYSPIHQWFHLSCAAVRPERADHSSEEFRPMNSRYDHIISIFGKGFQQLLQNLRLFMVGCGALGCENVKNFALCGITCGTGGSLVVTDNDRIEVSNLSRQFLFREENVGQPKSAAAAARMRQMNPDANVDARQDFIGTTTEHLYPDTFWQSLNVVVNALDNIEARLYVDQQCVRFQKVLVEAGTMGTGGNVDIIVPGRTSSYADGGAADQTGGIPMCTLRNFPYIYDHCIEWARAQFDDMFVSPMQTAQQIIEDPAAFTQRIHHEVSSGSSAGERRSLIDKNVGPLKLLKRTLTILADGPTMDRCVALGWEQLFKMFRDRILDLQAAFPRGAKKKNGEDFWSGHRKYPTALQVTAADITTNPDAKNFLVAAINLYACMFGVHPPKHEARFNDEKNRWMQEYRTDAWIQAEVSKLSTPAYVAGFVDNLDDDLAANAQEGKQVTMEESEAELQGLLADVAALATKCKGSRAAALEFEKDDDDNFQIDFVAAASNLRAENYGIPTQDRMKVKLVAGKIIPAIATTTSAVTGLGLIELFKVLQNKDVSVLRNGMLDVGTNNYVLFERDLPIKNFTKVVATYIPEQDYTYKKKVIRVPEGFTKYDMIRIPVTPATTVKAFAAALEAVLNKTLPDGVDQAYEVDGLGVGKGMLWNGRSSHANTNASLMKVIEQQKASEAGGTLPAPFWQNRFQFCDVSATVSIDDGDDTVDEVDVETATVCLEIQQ
In words: Leishmania donovani Ubiquitin Activating Enzyme (LdE1). The format is functional. The note with it: 30 µM.

The target of experiment [3] is AMP-activated protein kinase, AMPK (Homo sapiens) (UniProt P54646+O43741+P54619+Q9UGJ0+Q9Y478+Q13131+Q9UGI9). In words: AMP-dependent Kinase enzyme assay. An in vitro enzyme assay that detects ADP turnover that is directly proportional to AMPK activity. This uses naive AMPK that is activated during the assay with MK-8722. The format is functional. The settings on record: 30 µM.

Experiment [4] addresses Sialic acid-binding Ig-like lectin 9 (Homo sapiens) (UniProt Q9Y336). Nature of the experiment: Hs-Siglec9 ALPHAscreen SOP 20170721. The note with it: 10 µM.
For experiment [5], the system named is Trypanosoma cruzi. Nature of the experiment: Trypanosoma cruzi phosphomannomutase and mannose-1-phosphate guanylyltransferase assay. The note with it: 10 µM. It is filed as functional.
The target in experiment [6] is T2, Arginase-2, mitochondrial (Homo sapiens) (UniProt P78540).
T2 sequence (whole entry): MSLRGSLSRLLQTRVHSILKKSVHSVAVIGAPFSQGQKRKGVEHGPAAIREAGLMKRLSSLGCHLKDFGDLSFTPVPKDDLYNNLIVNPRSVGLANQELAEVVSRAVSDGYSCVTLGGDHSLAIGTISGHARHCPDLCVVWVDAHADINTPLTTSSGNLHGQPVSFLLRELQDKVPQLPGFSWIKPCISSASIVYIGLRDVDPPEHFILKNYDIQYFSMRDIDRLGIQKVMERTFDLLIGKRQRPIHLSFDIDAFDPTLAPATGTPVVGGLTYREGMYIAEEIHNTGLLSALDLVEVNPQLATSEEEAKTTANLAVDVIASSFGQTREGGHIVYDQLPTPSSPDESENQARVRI
In words: in vitro enzyme assay to detect the production of urea directly proportional to the activity of Arginase II. Note: in the data most compounds retested in dose-response had high values. It is filed as functional. The note with it: 33.3 µM.

Experiment [7] deals with T3, Proteasome subunit beta (Trypanosoma cruzi) (UniProt O96673).
T3 sequence (whole entry): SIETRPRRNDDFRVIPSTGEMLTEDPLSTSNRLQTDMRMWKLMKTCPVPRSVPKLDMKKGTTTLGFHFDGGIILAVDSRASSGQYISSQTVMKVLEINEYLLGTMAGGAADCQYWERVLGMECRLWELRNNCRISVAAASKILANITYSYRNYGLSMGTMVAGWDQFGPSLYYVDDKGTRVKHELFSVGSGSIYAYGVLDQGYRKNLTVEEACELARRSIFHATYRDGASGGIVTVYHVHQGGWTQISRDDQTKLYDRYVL
In words: Trypanosoma cruzi proteasome chymotrypsin-like activity (TcProtChymo) assay. Note: in the data most compounds retested in dose-response had high values. It is filed as functional. The note with it: 9.37 µM.

The species entered for experiment [8] is Homo sapiens. In words: To identify inhibition of the IFN signalling (Jak-Stat) pathway via expression of an eGFP reporter gene under the control of an IFN-stimulated response element (ISRE) containing MxA promoter. It is filed as functional. The settings on record: 30 µM.
Experiment [9] has as its target T4, Tyrosyl-tRNA synthetase, putative (Trypanosoma cruzi (strain CL Brener)) (UniProt Q4DSP6).
T4 sequence (whole entry): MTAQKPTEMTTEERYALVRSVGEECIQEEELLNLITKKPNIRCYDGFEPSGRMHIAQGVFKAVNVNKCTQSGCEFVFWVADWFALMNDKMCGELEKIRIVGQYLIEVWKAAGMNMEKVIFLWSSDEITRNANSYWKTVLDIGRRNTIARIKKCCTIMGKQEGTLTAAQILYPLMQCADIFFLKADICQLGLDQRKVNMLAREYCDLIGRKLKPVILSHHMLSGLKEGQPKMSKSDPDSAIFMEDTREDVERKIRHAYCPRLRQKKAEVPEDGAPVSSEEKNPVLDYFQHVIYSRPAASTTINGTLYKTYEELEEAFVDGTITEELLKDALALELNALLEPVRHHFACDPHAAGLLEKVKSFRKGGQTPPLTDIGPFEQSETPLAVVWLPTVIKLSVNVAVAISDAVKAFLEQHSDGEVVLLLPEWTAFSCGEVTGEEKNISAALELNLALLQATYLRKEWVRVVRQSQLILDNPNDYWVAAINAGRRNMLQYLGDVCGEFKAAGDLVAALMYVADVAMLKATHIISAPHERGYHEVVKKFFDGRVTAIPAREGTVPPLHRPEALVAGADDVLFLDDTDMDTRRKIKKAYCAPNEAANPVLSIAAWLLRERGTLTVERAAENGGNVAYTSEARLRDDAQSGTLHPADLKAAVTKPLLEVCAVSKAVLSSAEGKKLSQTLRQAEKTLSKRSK
In words: Trypanosoma cruzi tyrosyl tRNA synthetase (TcYRS) _High Tyrosine SOP. Note: in the data most compounds retested in dose-response had high values. The format is functional. The note with it: 30 µM.

Experiment [10] addresses T4, Tyrosyl-tRNA synthetase, putative (Trypanosoma cruzi (strain CL Brener)). Nature of the experiment: Trypanosoma cruzi tyrosyl tRNA synthetase (TcYRS) SOP. It is filed as functional. The note with it: 30 µM.
For experiment [11], the target named is Chromo domain-containing protein 1 (Saccharomyces cerevisiae (strain ATCC 204508 / S288c) (Baker's yeast)) (UniProt P32657). In words: ScCHD-1 Enzyme Inhibition Assay. Note: in the data most compounds retested in dose-response had high values. It is filed as functional. The note with it: 30 µM.
Chain of Chromo domain-containing protein 1 (Saccharomyces cerevisiae (strain ATCC 204508 / S288c) (Baker's yeast)) (P32657 whole entry, the tested form may be a part): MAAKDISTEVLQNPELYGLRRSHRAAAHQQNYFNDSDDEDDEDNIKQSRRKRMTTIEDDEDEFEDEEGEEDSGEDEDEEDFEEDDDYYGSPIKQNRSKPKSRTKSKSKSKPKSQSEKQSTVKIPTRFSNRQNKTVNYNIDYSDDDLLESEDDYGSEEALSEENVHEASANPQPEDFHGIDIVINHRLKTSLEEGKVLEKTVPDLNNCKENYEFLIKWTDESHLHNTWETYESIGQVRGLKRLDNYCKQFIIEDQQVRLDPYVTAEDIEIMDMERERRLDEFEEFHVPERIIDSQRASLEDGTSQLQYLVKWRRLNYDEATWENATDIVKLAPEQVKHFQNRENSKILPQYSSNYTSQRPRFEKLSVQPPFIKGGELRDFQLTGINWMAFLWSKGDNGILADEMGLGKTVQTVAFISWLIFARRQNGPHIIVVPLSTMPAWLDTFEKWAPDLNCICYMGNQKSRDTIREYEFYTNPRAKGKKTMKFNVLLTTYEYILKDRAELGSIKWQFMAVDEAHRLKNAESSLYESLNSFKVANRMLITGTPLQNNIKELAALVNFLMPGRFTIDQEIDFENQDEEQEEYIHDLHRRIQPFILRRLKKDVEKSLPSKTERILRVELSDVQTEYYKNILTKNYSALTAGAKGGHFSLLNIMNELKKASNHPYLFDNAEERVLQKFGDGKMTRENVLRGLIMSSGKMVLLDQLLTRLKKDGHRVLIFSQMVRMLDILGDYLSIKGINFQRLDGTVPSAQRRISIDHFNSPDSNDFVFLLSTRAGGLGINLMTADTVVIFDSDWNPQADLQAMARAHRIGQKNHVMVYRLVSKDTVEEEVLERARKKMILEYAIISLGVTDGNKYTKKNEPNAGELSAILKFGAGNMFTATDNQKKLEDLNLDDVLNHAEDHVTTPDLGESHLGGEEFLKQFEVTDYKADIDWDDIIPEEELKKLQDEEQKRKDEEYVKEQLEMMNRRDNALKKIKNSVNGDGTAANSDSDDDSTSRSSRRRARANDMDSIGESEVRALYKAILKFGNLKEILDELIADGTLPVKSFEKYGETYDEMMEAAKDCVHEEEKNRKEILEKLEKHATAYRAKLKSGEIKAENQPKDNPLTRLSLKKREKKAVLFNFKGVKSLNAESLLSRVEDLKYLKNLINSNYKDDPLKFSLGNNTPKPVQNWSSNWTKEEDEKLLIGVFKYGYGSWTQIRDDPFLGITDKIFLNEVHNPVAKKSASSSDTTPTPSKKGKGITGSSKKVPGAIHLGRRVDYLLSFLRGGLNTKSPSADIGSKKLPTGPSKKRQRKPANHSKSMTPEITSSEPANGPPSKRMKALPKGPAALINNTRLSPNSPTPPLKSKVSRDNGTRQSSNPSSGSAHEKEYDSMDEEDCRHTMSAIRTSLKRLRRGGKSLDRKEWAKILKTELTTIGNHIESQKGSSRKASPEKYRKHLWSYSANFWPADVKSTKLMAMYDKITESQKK

Chain of Protein translocase subunit SecA (Escherichia coli (strain K12)) (P10408 whole entry): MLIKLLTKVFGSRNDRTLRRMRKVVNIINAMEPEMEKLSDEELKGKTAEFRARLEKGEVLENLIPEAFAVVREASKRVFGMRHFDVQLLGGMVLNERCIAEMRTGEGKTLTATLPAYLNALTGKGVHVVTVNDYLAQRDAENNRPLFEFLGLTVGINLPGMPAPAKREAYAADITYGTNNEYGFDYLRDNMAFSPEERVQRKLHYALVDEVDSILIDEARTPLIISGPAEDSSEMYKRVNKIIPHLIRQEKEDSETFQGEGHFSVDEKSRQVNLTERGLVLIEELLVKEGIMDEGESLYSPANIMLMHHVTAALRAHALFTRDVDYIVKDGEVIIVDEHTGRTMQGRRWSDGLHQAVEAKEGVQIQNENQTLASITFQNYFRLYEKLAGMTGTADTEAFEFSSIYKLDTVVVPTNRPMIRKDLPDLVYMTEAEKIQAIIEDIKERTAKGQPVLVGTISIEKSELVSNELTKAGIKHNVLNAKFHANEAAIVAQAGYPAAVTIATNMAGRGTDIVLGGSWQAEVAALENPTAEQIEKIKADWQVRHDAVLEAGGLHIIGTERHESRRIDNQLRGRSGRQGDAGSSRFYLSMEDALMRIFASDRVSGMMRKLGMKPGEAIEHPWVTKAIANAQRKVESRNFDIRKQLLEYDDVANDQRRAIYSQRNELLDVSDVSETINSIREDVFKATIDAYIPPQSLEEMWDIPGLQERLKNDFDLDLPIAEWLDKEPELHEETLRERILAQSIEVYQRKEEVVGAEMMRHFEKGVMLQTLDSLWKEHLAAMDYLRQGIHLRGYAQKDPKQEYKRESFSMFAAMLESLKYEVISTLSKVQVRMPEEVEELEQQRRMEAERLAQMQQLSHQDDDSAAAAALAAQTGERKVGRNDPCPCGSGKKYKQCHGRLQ
Chain of Sialic acid-binding Ig-like lectin 9 (Homo sapiens) (Q9Y336 whole entry): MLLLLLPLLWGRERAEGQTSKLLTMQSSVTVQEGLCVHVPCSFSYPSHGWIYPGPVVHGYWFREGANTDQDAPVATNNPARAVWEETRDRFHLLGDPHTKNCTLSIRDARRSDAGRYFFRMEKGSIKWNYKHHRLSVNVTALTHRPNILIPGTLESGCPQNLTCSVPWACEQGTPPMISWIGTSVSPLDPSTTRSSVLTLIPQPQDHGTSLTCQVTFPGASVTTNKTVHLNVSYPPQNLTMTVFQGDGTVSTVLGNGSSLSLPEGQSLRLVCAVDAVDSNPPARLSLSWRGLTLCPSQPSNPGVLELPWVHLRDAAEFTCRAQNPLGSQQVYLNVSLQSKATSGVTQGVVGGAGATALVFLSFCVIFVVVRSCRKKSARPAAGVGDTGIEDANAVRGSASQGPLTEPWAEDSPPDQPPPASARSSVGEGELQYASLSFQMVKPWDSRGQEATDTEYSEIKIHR

Turning to `Cc1noc(C)c1CCC(=O)NC(C)c1nnc2n1CCC2` (stereo unspecified), the Percent Effect in experiment [1] is -2.15%; in [2], 16.2%; in experiment [3] it was 5.84%; in [4] it was 17.7%; in experiment [5] it was 6.35%; in experiment [6], 5.71%. For the same compound, the Percent Effect is 5.24% in [7]; 3.14% in [8]; 2.15% in experiment [9]; 13.6% in experiment [10]; -4.65% in [11].

Regarding `Cc1cc(C)n(CC(=O)N(C)Cc2csc(-c3cccs3)n2)c(=O)n1`, the Percent Effect is 0.251% in experiment [1]; 0% in experiment [2]; -4.15% in [3]; 2.64% in [4]; 1.66% in experiment [5]; 7.29% in [6]. Further, the Percent Effect is 19.5% in [7]; 17.8% in experiment [8]; 6.01% in experiment [9]; 18.5% in experiment [10]; -6.32% in experiment [11].

In the case of `COc1ccc(CN2C[C@H]3CN(c4ccsc4)C(=O)[C@H]3C2)cc1`, the Percent Effect in experiment [1] was -1.53%; in [2], 0%; in experiment [3] it was 6.82%; in [4], -0.914%; in experiment [5] it was -3.23%; in experiment [6] it was 0.955%. The Percent Effect was 19% in experiment [7]; 14.6% in experiment [8]; 2.16% in experiment [9]; 10.3% in experiment [10]; -1.59% in [11].

On to `CCn1cc(N)c(C(=O)NCc2cnn(C)c2)n1`, for which the Percent Effect was -3.38% in [1]; 5.2% in experiment [2]; 2.98% in experiment [3]; 0.256% in [4]; -1.48% in [5]; -8.28% in experiment [6]. Also, the Percent Effect in experiment [7] is 9.48%; in [8], -5.92%; in [9] it was 6.45%; in experiment [10], 11.1%; in [11], 1.02%.

In the case of `Cc1ccc(C(=O)NS(=O)(=O)c2cccc3cnccc23)c(=O)[nH]1`, the Percent Effect in experiment [1] was -5.08%; in [2] it was 13.5%; in experiment [3] it was -0.0909%; in experiment [4], 7.48%; in experiment [5], 0.65%; in experiment [6] it was 1.66%. The Percent Effect in [7] came out at 6.64%; in [8] it was 13%; in experiment [9], 6.93%; in [10], 15.8%; in experiment [11] it was 2.35%.

Take `COC(=O)CN(C)C1CCc2ccccc21` (stereo unspecified): the Percent Effect in [1] was -0.581%; in experiment [2], 15.8%; in experiment [3] it was 1.01%; in experiment [4], 8.14%; in experiment [5], 1.5%; in [6], 5.36%. Moreover, the Percent Effect in [7] is 18.4%; in [8], -4.6%; in experiment [9], 7.35%; in [10] it was 9.76%; in [11], -8.13%.

Regarding `Cc1cc(C(=O)N2CCc3nnc(N)cc3C2)c(C)n1C1CC1`, the Percent Effect in experiment [1] is -4.88%; in [2], 8.86%; in experiment [3] it was -10.1%; in experiment [4], 0.435%; in [5] it was -1.95%; in experiment [6], -3.23%. In addition, the Percent Effect was 20.1% in experiment [7]; 2.81% in experiment [8]; 7.29% in experiment [9]; 17.7% in experiment [10]; -16.9% in [11].

Regarding `CC(C(=O)N1CCCN(c2ncccc2C#N)CC1)n1ccnc1` (stereo unspecified), the Percent Effect in [1] is -2.42%; in experiment [2], 21.1%; in experiment [3] it was 0.0866%; in experiment [4], -9.53%; in experiment [5], 5.13%; in experiment [6], -1.08%. Also, the Percent Effect in experiment [7] is 7.19%; in [8] it was 14%; in experiment [9], 10.3%; in [10] it was 18.5%; in experiment [11], -9.73%.

As for `O=C([C@H]1CCCO1)N1CC[C@H](O)[C@@H]1Cc1ccncc1`, the Percent Effect is -0.613% in experiment [1]; 5.2% in experiment [2]; 0.39% in experiment [3]; 3.47% in experiment [4]; -2.07% in experiment [5]; 8.39% in experiment [6]. In addition, the Percent Effect is -1.57% in experiment [7]; -7.18% in [8]; 4.23% in [9]; 1.28% in experiment [10]; -0.313% in [11].

As for `CCCC(Nc1c(C#N)c(=O)n(C)c(=O)n1C)c1ccc(F)cc1F` (stereo unspecified), the Percent Effect in experiment [1] is -5.68%; in experiment [2], 10.1%; in experiment [3] it was 0.965%; in [4], 11%; in experiment [5] it was 5.19%; in experiment [6], 4.18%. Moreover, the Percent Effect in [7] was 0.573%; in experiment [8], 1.79%; in experiment [9], 7.39%; in experiment [10] it was 13.9%; in experiment [11], -4.28%.

Turning to `Cc1nc(C2CCCN(C(=O)c3ccco3)C2)no1` (stereo unspecified), the Percent Effect is -7.21% in experiment [1]; 1.27% in experiment [2]; 1.16% in [3]; -2.53% in experiment [4]; -0.308% in experiment [5]; -0.645% in experiment [6]. Moreover, the Percent Effect in experiment [7] was 1.37%; in [8], 16%; in experiment [9] it was 1.04%; in [10], -7.59%; in experiment [11] it was -4.36%.
